Most compounds without a hit are left out; they make up all but 19% or so of the library.
DT40 TDP1 CPT: growth inhibition of DT40 Tdp1-/-;hTDP1 cells with camptothecin (screen for TDP1 inhibitors); Potency, µM (highest dose often 46.2 µM), for the others: top-dose activity change, negative = growth inhibition, actives largely listed as inhibitors; AID 686979; chicken DT40 Tdp1-/-;hTDP1 cells + 20 nM CPT, ATP luminescence, 48 h; hit rate 12% among 420,000; note: potency is the fitted concentration of half-maximal effect; nearly all actives have a fitted effect of over 55% in size
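Cell growth measured by CellTiter-Glo luminescence after a minimum 48 h, 37 C compound exposure with 20 nM CPT in Tdp1-knockout DT40 cells stably expressing hTDP1, seeded 400/well; qHTS titration format.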
HT1080 IDH1KD tx: toxicity to HT-1080 IDH1 knockdown cells (counter line); HT-1080 IDH1 knockdown viability, ATP luminescence, 48 h; Potency, µM (highest dose often 46.1 µM), without a hit: top-dose activity, negative = toxicity, most hits filed as cytotoxic; hit rate 2% among 360,000; AID 686971;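 note: potency is the fitted concentration of half-maximal effect; 0% = DMSO wells and -100% = cell-free medium wells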
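Viability of IDH1-knockdown HT-1080 fibrosarcoma cells was assessed by CellTiter-Glo after 48 h at 37 °C with titrated compound; concentration-effect curves were classified by fit quality and response size.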
IL1B secr inh: inflammasome signaling inhibition, IL-1 beta readout. THP-1 LPS/ATP IL-1B secretion, AlphaLISA, 16 h; active compounds read low. activity change, % at 57.5 µM. hit rate 4.7% among 360,000; in the data active = activity change below about -50%; inconclusive = mostly about -30% to -49%
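THP-1 cells pretreated 1 hr with compounds (up to 57.5 uM final), then stimulated with LPS (250 ng/mL final) plus ATP (1.25 mM final); secreted IL-1B measured by AlphaLISA after 16 hr, decreased signal indicating inhibition.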
HT1080NT lethal: kills 2HG-producing HT-1080-NT fibrosarcoma cells; hit rate 1.6% among 360,000; AID 686970; HT-1080-NT fibrosarcoma viability, CellTiter-Glo ATP luminescence, 48 h; Potency, µM (titrated, usually from 46.1 µM), for inactives: at the top dose activity, negative = less viability, actives largely listed as cytotoxic;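 note: NT is the 2HG producing partner of a matched IDH1 knockdown line; potency is the fitted concentration of half-maximal effect; 0% = DMSO-treated cells and -100% = media-only wells without cells; nearly all actives have a fitted effect of over 55% in size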
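HT-1080-NT; 750 cells/well; 5% FBS RPMI; 48 h compound, 37 degrees C; CellTiter-Glo luminescence; curve fitting and curve-class assignment.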
TDP1 cell noCPT: qHTS for Inhibitors of human tyrosyl-DNA phosphodiesterase 1 (TDP1): qHTS in cells in absence of CPT. DT40 Tdp1-/- hTDP1 cells, no CPT, ATP luminescence, 48 h. Potency, µM (series often up to 46.2 µM), inactives show at the top dose activity change, negative = growth inhibition, hits mostly inhibitors. hit rate 15% among 420,000. AID 686978, 2013; note: potency is the fitted concentration of half-maximal effect; nearly all actives have a fitted effect of over 55% in size
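DT40 Tdp1-/-;hTDP1 cells, no CPT (DMSO vehicle only), 400 cells/well; compounds pin-transferred; ≥48 hr, 37 °C; CellTiter-Glo 30 min RT dark, luminescence read.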
An asterisk follows results filed as active; i = inactive; u = inconclusive; x = no result given; [ ] = remark or other dose. Unless noted, calls come from the whole dose curve; as a rule, active = well fitted curve in the direction sought with a large enough effect; inconclusive = small, poorly fitted or top-dose-only effect, or another doubt; inactive = no such curve, though single readings can be large; an effect the other way counts as inactive or inconclusive. Unless noted, % is set by controls: 0 for no effect and ±100 for the full control effect.

SMILES	DT40 TDP1 CPT	HT1080 IDH1KD tx	IL1B secr inh	HT1080NT lethal	TDP1 cell noCPT
CN(C(=O)c1ccco1)c1nc(-c2ccc(Cl)cc2)cs1	u	17.7%	u	13.0%	u
CC(C)C(C)(C#N)NC(=O)CSc1ncnc2sc(-c3ccccc3)cc12 (configuration not stated)	u	-4.7%	-8.6	12.6µM*	u
CC(C)(C)OC(=O)NCCCC[C@@H](C(=O)NCCCCCCCCCCC(=O)N1CCN(C(=O)OC(C)(C)C)CC1)n1cc(CCCC(=O)O)nn1	u	15.1%	6.7	0.2%	u
CC1(C)CC(=O)C(C=NCc2ccccn2)=C(O)C1	-1.4%	-8.3%	1.8	2.1%	-2.2%
CCOc1ccc(NC(=O)Cn2c(=O)n(CCCC(=O)NC3CCN(Cc4ccccc4)CC3)c(=O)c3ccccc32)cc1	u	-3.2%	11.1	0.7%	u
COc1ccc2[nH]c3c(N4CCC(O)(c5cccc(C(F)(F)F)c5)CC4)ncnc3c2c1	20.6µM*	20.6µM*	-14.6	u	20.6µM*
COc1ccc(C(=O)NC(=S)N(Cc2ccccc2)Cc2ccccc2)cc1	16.4µM*	-2.1%	-1.1	-22.5%	9.2µM*
CC(C)(C)OC(=O)N1CCC(c2c(C(=O)NCc3ccccc3)cnn2-c2cccc(F)c2)CC1	u	x	x	x	18.4µM*
COc1cccc(-c2cc(C(F)(F)F)n3ncc(C(=O)O)c3n2)c1	4.0%	20.2%	7.4	16.8%	-5.6%
Cc1c(NC(=O)/C(C#N)=C/c2ccc(-c3ccc(Cl)c(Cl)c3)o2)c(=O)n(-c2ccccc2)n1C	18.4µM*	19.1%	-51.9*	5.1%	13µM*
O=C(CSc1ncnc2ccccc12)NCc1ccco1	-5.7%	23.2%	1.7	19.7%	-19.2%
COc1cc(NCC(=O)Nc2cccc(S(=O)(=O)N3CCCCC3)c2)cc(OC)c1OC	-18.5%	-0.3%	-26.4	-3.4%	-0.8%
COc1ccc(Nc2cc3n(c(=O)n2)CCc2cc(OC)c(OC)cc2-3)cc1	-2.1%	-8.7%	-27.0	-2.6%	u
CN1C(=O)c2ccccc2C1=O	u	x	x	x	-23.6%[92.5 µM]
O=C(NCc1ccccc1)c1ccc(CS(=O)(=O)c2ccccc2)o1	2.59µM*	4.2%	-3.3	0.7%	16.4µM*
COc1ccc(S(=O)(=O)NCc2ccc(C(=O)N3CCN(c4ccccn4)CC3)cc2)cc1	8.91µM*	-5.4%	-3.8	-8.3%	u
CCOc1cccc(N2CCN(CCNC(=O)Nc3ccc(C)cc3)CC2)c1C	u	-2.7%	-68.0*	-4.6%	u
CCc1nc2ccc(C(=O)N3CCN(C(C)=O)CC3)cn2c1N(C=O)Cc1ccc(OC)cc1	-2.3%	u	8.9	17.9%	-7.2%
O=C(Nc1ccccc1C(=O)O)c1ccc(NC(=O)C2CCCCC2)cc1	u	-22.4%	i	-14.1%	u
O=C(NCCC(=O)N1CCC2(CC1)NCCc1[nH]cnc12)c1cccc(Cl)c1	3.6%	0.2%	-11.1	6.5%	20.6%
Cc1cccc(-c2cc(NC(=O)c3ccccc3C)n(-c3ccccc3)n2)c1	u	x	x	x	-25.6%
O=C(/C=C/c1ccc(Cl)cc1)N1CCN(c2ccccn2)CC1	-13.9%	-5.6%	-12.7	-3.2%	u
CCCCC(=O)NC(c1ccccc1Cl)c1ccc2cccnc2c1O (configuration not stated)	8.2µM*	u	121.4	u	6.51µM*
COCCn1c(SCC(=O)Nc2ccc(OC)c(S(N)(=O)=O)c2)nc2ccccc2c1=O	7.1%	-5.0%	-13.0	-13.3%	-22.3%
Cc1ccc(NC(=O)c2ccc(NC(=O)N3CCSc4ncccc43)cc2)cc1Cl	16.4µM*	x	x	x	11.6µM*
SMILES	DT40 TDP1 CPT	HT1080 IDH1KD tx	IL1B secr inh	HT1080NT lethal	TDP1 cell noCPT
CCOc1ccc(N(Cc2ccccc2)C(=O)c2nc(SC)ncc2Cl)cc1	13µM*	x	x	x	6.51µM*
O=C(Nc1c(C(=O)N2CCOCC2)oc2ccccc12)c1ccccc1Cl	u	1.2%	u	-5.8%	-29.6%
Cc1[nH][nH]c(=O)c1C(c1ccc(-c2ccc(Cl)c(Cl)c2)o1)c1c(C)[nH][nH]c1=O	3.26µM*	-11.0%	-22.1	-24.1%	2.59µM*
Cc1oc2ccc(O)c(CN3CCN(C)CC3)c2c1C(=O)Nc1cccc(Cl)c1C	8.2µM*	x	x	x	18.4µM*
CC12COC3(C(=O)Nc4ccc5ccccc5c4)CC1CCC32C (configuration not stated)	2.1%	-23.3%	11.3	-13.0%	u
COCCCn1c(C(=O)N2CCOCC2)cc2c(=O)n3cccc(C)c3nc21	1.3%	5.1%	-3.9	4.6%	-6.2%
COc1ccc(S(=O)(=O)N2CCOCC2)cc1NC(=O)CCc1c[nH]c2ccccc12	5.5%	23.4%	-6.8	3.1%	u
Cc1ccccc1OCC(=O)NC(C)c1ccccc1 (configuration not stated)	u	-3.9%	-2.1	-1.0%	u
Cc1c(C(=O)OC2CCCCCC2)[nH]c2c1C(=O)CC(c1ccc(Cl)cc1)C2 (configuration not stated)	0.8%	x	x	x	-20.2%
Cc1cccc(OCC2Cn3c(nc4c3c(=O)[nH]c(=O)n4C)O2)c1 (configuration not stated)	u	-4.0%	23.1	-23.8%	10.3µM*
CC(=O)Nc1cccc(NC(=O)c2cc3c(=O)n4cccc(C)c4nc3n2C)c1	-29.4%	x	x	x	u
CNC(=S)N/N=C(\C)c1ccccc1	7.31µM*	-28.1%	-22.1	u	13µM*
COc1cccc(-c2cc(C(F)(F)F)n3ncc(C(=O)NCC4CCCO4)c3n2)c1 (configuration not stated)	u	u	19.0	u	23.1µM*
CCCNC(=O)C1CCC(Cn2c(=O)c3sccc3n(Cc3ccccc3C)c2=O)CC1 (configuration not stated)	-13.3%	x	x	x	-23.4%
CCSc1nc2ccccc2n1C(=O)/C=C/c1ccc(OC)c(OC)c1	4.11µM*	5.8µM*	-102.5*	8.2µM*	3.26µM*

Screening results (PubChem BioAssay)
